Assay outcomes deposited in PubChem by several laboratories.
Ba/F3 V617F tox: reduced viability of JAK2V617F-dependent Ba/F3 cells, primary screen, JAK2V617F inhibitor project, cell-based, Ba/F3 EpoR-JAK2V617F, luminescence. inhibition, % at 5.6 µM. ATP luminescence. AID 1446, 2008. 220,000 tested, 1.1% active;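 active means inhibition above the campaign mean plus 3 SD over all tested compounds, cut at about 24% in these data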;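 further: cytokine-independent growth of Ba/F3 cells driven by EpoR plus mutant JAK2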
IEC-6 tox: cytotoxicity in IEC-6 intestinal epithelial cells, primary screen, cytotoxicity control for KLF5 inhibitor project, cell-based, luminescence. IEC-6 cytotoxicity, luminescence viability. 290,000 tested, 0.78% active. inhibition, % at 5 µM
KLF5 inhibitor: KLF5 expression inhibitors, primary screen, DLD-1 cells, luminescence; DLD-1 KLF5 promoter-luciferase reporter; inhibition, % at 5 µM; 290,000 tested, 0.23% active;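 active means inhibition above a per-plate limit of that plate's mean compound inhibition plus 3 SD, cut at about 60% in these data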;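 further: higher means less KLF5 promoter-driven luciferase light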
APP 5UTR inh: inhibitors of APP translation via 5'UTR reporter, primary screen, APP 5'UTR luciferase, SH-SY5Y cells | AID 1285, 2008 | 190,000 tested, 0.82% active | inhibition, % at 2 µM | SH-SY5Y APP 5'UTR-luciferase reporter, luminescence;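 active means inhibition above a set limit, derived from the sample mean plus 3 SD, cut at about 45% in these data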
BaF3 parental: parental Ba/F3 cell viability inhibition, counter-screen for JAK2V617F inhibitor project, murine pro-B, CellTiter-Glo luminescence. CellTiter-Glo ATP luminescence. inhibition, % at 5.6 µM. 220,000 tested, 1.1% active. AID 1486, 2009;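 active means inhibition above a per-campaign cutoff, the mean inhibition of all tested compounds plus 3 SD, cut at about 27% in these data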
IEC-6 tox confirm: cytotoxic compounds in IEC-6 epithelial cells, confirmation, cytotoxicity control, cell-based, luminescence; shares compounds with IEC-6 tox; IEC-6 rat intestinal epithelial viability; inhibition, % at 5 µM; 1,900 tested, 63% active; AID 1907, 2009
Large screens that a line does not name were inactive (follow-up assays come after a bar, where shown). Most compounds without a hit are left out; they make up all but 1.8% or so of the library. Unless noted, no stated cut-off is given here; in the data, active means inhibition above about 22%; inactive means the rest.

Cc1ccc(NC(=O)[C@H](Cc2c[nH]c3ccccc23)NC(=O)[C@@H]2Cc3ccccc3CN2)c(C)c1	IEC-6 tox 31.5 (no result: Ba/F3 V617F tox, APP 5UTR inh, BaF3 parental) | IEC-6 tox confirm inactive
Clc1cccc(NCc2cn3cccnc3n2)c1	none
Cc1ccc(NS(=O)(=O)c2ccc(Cl)c(C(=O)Nc3cccc(C(=O)O)c3)c2)cc1	none (no result: Ba/F3 V617F tox, APP 5UTR inh, BaF3 parental)
COc1ccccc1NC(=O)CN(c1ccccc1)S(=O)(=O)c1ccccc1	none (no result: Ba/F3 V617F tox, APP 5UTR inh, BaF3 parental)
COC(=O)[C@H]1CN(C(=O)c2ccccc2)C(=O)N1	none (no result: Ba/F3 V617F tox, APP 5UTR inh, BaF3 parental)
O=C(NNc1c(Cl)cccc1Cl)c1ccno1	none (no result: APP 5UTR inh)
Cc1ccc(F)c(NC(=S)Nc2cccc3ccccc23)c1	IEC-6 tox 65 (no result: Ba/F3 V617F tox, APP 5UTR inh, BaF3 parental) | IEC-6 tox confirm inactive
C1=Nc2c(NCc3ccccc3)ncnc2Oc2ccccc21	IEC-6 tox 26 | IEC-6 tox confirm 24
Cc1ccc(C2(C)NC(=O)N(CC(=O)Nc3cc(S(=O)(=O)N(C)C)ccc3C)C2=O)cc1 (stereo not drawn)	none (no result: Ba/F3 V617F tox, APP 5UTR inh, BaF3 parental)
CCOc1ccc(C2CC(=O)NC3=C2C(=O)CCC3)cc1Cl (stereo not drawn)	none
COc1ccc(-n2c(SCc3ccccn3)nc3c(c2=O)SCC3)cc1OC	none
Cc1ccc2ncnc(Nc3cccc([N+](=O)[O-])c3)c2c1	IEC-6 tox 30.9 (no result: Ba/F3 V617F tox, APP 5UTR inh, BaF3 parental) | IEC-6 tox confirm 63.1
C/C(=N/NC(=O)c1ccccn1)c1ccncc1	none (no result: Ba/F3 V617F tox, APP 5UTR inh, BaF3 parental)
CCC(Oc1ccccc1)C(=O)Nc1ccc(S(=O)(=O)Nc2cc(C)on2)cc1 (stereo not drawn)	none (no result: Ba/F3 V617F tox, APP 5UTR inh, BaF3 parental)
COC(CNC(=O)c1ccc2c(c1)ncn2-c1ccc(F)cc1F)OC	none
Nc1ccc(S(=O)(=O)NC2(C(F)(F)F)NC(=O)N(Cc3ccccc3)C2=O)cc1 (stereo not drawn)	none (no result: Ba/F3 V617F tox, APP 5UTR inh, BaF3 parental)
COC(=O)COc1ccc(NC(=O)C(c2ccccc2)c2ccccc2)cc1	IEC-6 tox 24.7 (no result: Ba/F3 V617F tox, APP 5UTR inh, BaF3 parental) | IEC-6 tox confirm inactive
Cc1ccc(-c2csc3ncnc(Sc4nnc(CN5CCCCCC5=O)o4)c23)cc1	IEC-6 tox 36.1 | IEC-6 tox confirm 30.4
C=CCn1c(SCC(=O)c2cccs2)nc2sc(C)cc2c1=O	IEC-6 tox 65.9 | IEC-6 tox confirm 44.4
CN(C)CCNC(=O)c1cc2c(s1)-c1ccc(Cl)cc1SC2	IEC-6 tox 101 (no result: Ba/F3 V617F tox, APP 5UTR inh, BaF3 parental) | IEC-6 tox confirm 28
COc1cc(/C=C2/SC(=S)N(Cc3ccccc3)C2=O)ccc1O	none (no result: Ba/F3 V617F tox, APP 5UTR inh, BaF3 parental)
C=CCn1c(SCc2c(C)noc2C)nc2ccccc2c1=O	Ba/F3 V617F tox 71, IEC-6 tox 83, APP 5UTR inh 94, BaF3 parental 72 | IEC-6 tox confirm 57
C/C(=N\NC(=O)c1ccc(Cl)c(Cl)c1)c1ccccn1	IEC-6 tox 41.5 (no result: Ba/F3 V617F tox, APP 5UTR inh, BaF3 parental) | IEC-6 tox confirm 96.6
Cc1nc2cc(-c3ccc(Br)cc3)[nH]n2c(=O)c1Cl	IEC-6 tox 30 (no result: Ba/F3 V617F tox, APP 5UTR inh, BaF3 parental) | IEC-6 tox confirm inactive
Nc1ccc2nc(-c3ccc(Cl)cc3)[nH]c2c1	none (no result: Ba/F3 V617F tox, IEC-6 tox, KLF5 inhibitor, BaF3 parental)
Cc1cccc(NC(=O)Cn2cnc(S(=O)(=O)N3CCCC3)c2)c1C	none (no result: Ba/F3 V617F tox, APP 5UTR inh, BaF3 parental)
COc1ccc(C(=O)N/N=C(\C)c2ccccn2)cc1OC	IEC-6 tox 39.8 (no result: Ba/F3 V617F tox, APP 5UTR inh, BaF3 parental) | IEC-6 tox confirm 98.8
Cc1cccc(NC(=O)[C@H](Cc2c[nH]c3ccccc23)NC(=O)[C@@H]2Cc3ccccc3CN2)c1	none (no result: Ba/F3 V617F tox, APP 5UTR inh, BaF3 parental)
Cc1cccc(NC(=O)Cn2cc(C(=O)C3CC3)c3ccccc32)c1C	IEC-6 tox 29 (no result: Ba/F3 V617F tox, APP 5UTR inh, BaF3 parental) | IEC-6 tox confirm inactive
Cn1ncc2c(O/N=C(\N)c3ccc(C(C)(C)C)cc3)ncnc21	Ba/F3 V617F tox 75, IEC-6 tox 93, BaF3 parental 36 (no result: APP 5UTR inh) | IEC-6 tox confirm inactive
CC1=Nc2cc(C(=O)NCC3CCCO3)ccc2Sc2ccc(Br)cc21 (stereo not drawn)	IEC-6 tox 43 (no result: APP 5UTR inh) | IEC-6 tox confirm 29
CC1CCN(S(=O)(=O)c2ccc3ncn(CC(=O)N4CCN(C)CC4)c(=O)c3c2)CC1	none
Cc1ccc(NC(=O)/C=C/c2ccco2)nc1	Ba/F3 V617F tox 85, IEC-6 tox 86, APP 5UTR inh 89, BaF3 parental 82 | IEC-6 tox confirm 57
CCN(CC)CCn1c(=N)n(CC(O)COc2cccc(C)c2)c2ccccc21 (stereo not drawn)	none
c1ccc2nc3c(nc2c1)c1ccccc1n3CCN1CCOCC1	Ba/F3 V617F tox 84.3, IEC-6 tox 22.6, BaF3 parental 77.4 | IEC-6 tox confirm inactive
O=C(OCC(=O)N1CCCC1=O)c1cccc([N+](=O)[O-])c1	none (no result: Ba/F3 V617F tox, APP 5UTR inh, BaF3 parental)
CS(=O)(=O)c1sc(C#N)c2c1C(=O)CC(c1ccccc1)C2 (stereo not drawn)	Ba/F3 V617F tox 99, IEC-6 tox 75, BaF3 parental 92 (no result: APP 5UTR inh) | IEC-6 tox confirm inactive
O=C(CCN1C(=O)/C(=C\c2ccccc2F)SC1=S)N1CCCCC1	none (no result: Ba/F3 V617F tox, APP 5UTR inh, BaF3 parental)
C=CC[n+]1c(-c2ccc(OC)cc2)csc1NNC(=O)Nc1ccccc1	none
